Laboratory results reported in publication PMC5540273 (PLoS ONE, 2017).

System: T1, BIKE
T1 construct: gene BMP2K
Conditions: concentration: 1 μM, replicates: in singlicate; n = 1
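Further: KINOMEscan kinase panel screen.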

Structure (SMILES)	%Inh
N#Cc1ccc(Oc2ccc(Nc3ncnc4cc[nH]c34)cc2Cl)cc1	1%
Cc1cc(N2CCC(NS(=O)(=O)c3ccc(F)cc3)CC2)nc(Nc2cccc(C#N)c2)n1.O=C(O)C(F)(F)F [GSK1653537]	21%
O=C(NCCCN1CCCC1=O)c1cnc(NCc2cc(Cl)ccc2Cl)nc1NC1CCNCC1	4%
c1ccc(-c2ccc3c(-c4ccnc(Nc5ccc6c(c5)OCCO6)n4)cnn3n2)cc1 [GW818941]	27%
CNc1nccc(-c2c(-c3ccc(F)cc3)ncn2CCCN2CCOCC2)n1 [SB-222516]	0%
C[C@@H]1CCN(C(=O)CO)C[C@@H]1N(C)c1ncnc2[nH]ccc12	19%
Cn1ccc2ncnc(Oc3ccc(NC(=O)Nc4cccnc4)c(Cl)c3)c21	0%
O=C(c1ccc(-c2cc(-c3c[nH]nc3-c3ccccn3)ccn2)cc1)N1CCCC1 [GW792479]	18%
O=C(Nc1n[nH]c2nc(-c3ccco3)c(Br)cc12)c1ccc(CN2CCCC2)cc1.O=C(O)[C@H](O)[C@@H](O)C(=O)O [SB-742352]	0%
Nc1n[nH]c2nnc(-c3ccccc3)cc12 [SB-517389]	0%
Oc1ccc2ncnc(Nc3ccc(OCc4ccccc4)cc3)c2c1 [GI262866]	20%
O=C(CCO)NCCn1ccc2ncnc(Nc3ccc(Oc4cccc(C(F)(F)F)c4)c(Cl)c3)c21	0%
Nc1nc(-c2cccnc2)c(-c2ccnc3ccccc23)s1 [GW684083]	34%
COc1ccc(Nc2nccc(N3CCC(NC(=O)c4cccc(NC(C)=O)c4)C3)n2)cc1 (stereo not drawn) [GSK1379732]	0%
CC(=O)Nc1n[nH]c2ncc(-c3ccccc3)cc12 [SB-548492]	7%
COc1ccc(Nc2nccc(N3CCC(NC(=O)Nc4ccc5c(c4)OCO5)C3)n2)cc1 (stereo not drawn) [GSK1379745]	33%
CCCc1ccc(S(=O)(=O)NC2CCN(c3ccnc(Nc4ccc(OC)cc4)n3)C2)cc1 (stereo not drawn) [GSK1379737]	0%
Nc1nccc2scc(-c3ccc4c(c3)CCN4C(=O)Cc3cc(F)ccc3F)c12 [GSK2587663]	10%

Structure (SMILES)	%Inh
CS(=O)(=O)CCNCc1nc(-c2ccc3ncnc(Nc4ccc(OCc5cccc(F)c5)c(Cl)c4)c3c2)cs1.Cl [GW583340]	0%
COc1ccc(NC(=O)Nc2ccc(C)c(-c3ccc(C(=O)Nc4ccncc4)cc3)c2)cc1 [GSK1398475]	0%
FC(F)(F)c1cc(Nc2nccc(-c3c(-c4ccc(Cl)cc4)nn4ncccc34)n2)ccc1Cl [GW829351]	0%
Cl.Cl.c1ccc(-c2cc3ccncc3cc2OC2CCNCC2)cc1 [GSK1122999]	27%
Nc1nc(-c2ccc3c(N)n[nH]c3c2)cc(N2CCCCC2)n1 [GSK2228768]	56%
COc1cc2c(Nc3cccc(NC(=O)c4ccccc4)c3)ncnc2cc1OCCCN1CCOCC1 [GSK223810]	42%
Clc1cccc(-c2nc(Nc3ccncc3)c3ccccc3n2)c1 [GW873004]	10%
CSc1ccc(NC2=C(c3ccccc3Cl)C(=O)NC2=O)cc1 [SB-342411]	19%
O=C(Nc1ccccc1F)NC1CCN(c2ccnc(Nc3ccc(F)cc3)n2)C1 (stereo not drawn) [GSK1379722]	8%
Cc1ccc(NC(=O)c2cccc(C#N)c2)cc1-c1ccc(C(=O)Nc2ccncc2)cc1 [GSK1398463]	24%
Nc1nc(-c2ccc3c(N)n[nH]c3c2)cc(N2CCC[C@@H](C(=O)Nc3ccccc3)C2)n1.O=C(O)C(F)(F)F.O=C(O)C(F)(F)F [GSK2288359]	29%
CCc1nc(-c2cccc(C)c2)c(-c2ccnc(NC(=O)c3ccccc3)c2)s1	0%
Cl.Fc1ccccc1COc1ccc(Nc2ncnc3ccc(-c4nnc(C(F)(F)F)o4)cc23)cc1Cl [GW424170]	9%
Clc1cc(Nc2ncnc3cc[nH]c23)ccc1OCc1ccccn1	0%
CC(C)N1CCC(n2cnc(-c3ccc(F)cc3)c2-c2ccnc(N)n2)CC1 [SB-223132]	32%
COC(=O)c1cccc(NC(=O)NCCNc2ccnc(Nc3ccc(F)cc3)n2)c1 [GSK1379883]	22%
Cc1ccc(C)c(NC(=O)NCCNc2ccnc(Nc3ccc(F)cc3)n2)c1 [GSK1379878]	20%
CCC(CC)(CC)n1cnc2c(N)ncnc21 [SKF-97620]	0%

System: BLK
Conditions: concentration: 1 μM, replicates: in singlicate; n = 1

Structure (SMILES)	%Inh
N#Cc1ccc(Oc2ccc(Nc3ncnc4cc[nH]c34)cc2Cl)cc1	28%
Cc1cc(N2CCC(NS(=O)(=O)c3ccc(F)cc3)CC2)nc(Nc2cccc(C#N)c2)n1.O=C(O)C(F)(F)F [GSK1653537]	25%
O=C(NCCCN1CCCC1=O)c1cnc(NCc2cc(Cl)ccc2Cl)nc1NC1CCNCC1	0%
c1ccc(-c2ccc3c(-c4ccnc(Nc5ccc6c(c5)OCCO6)n4)cnn3n2)cc1 [GW818941]	12%
CNc1nccc(-c2c(-c3ccc(F)cc3)ncn2CCCN2CCOCC2)n1 [SB-222516]	17%
C[C@@H]1CCN(C(=O)CO)C[C@@H]1N(C)c1ncnc2[nH]ccc12	2%
Cn1ccc2ncnc(Oc3ccc(NC(=O)Nc4cccnc4)c(Cl)c3)c21	8%
O=C(c1ccc(-c2cc(-c3c[nH]nc3-c3ccccn3)ccn2)cc1)N1CCCC1 [GW792479]	9%
O=C(Nc1n[nH]c2nc(-c3ccco3)c(Br)cc12)c1ccc(CN2CCCC2)cc1.O=C(O)[C@H](O)[C@@H](O)C(=O)O [SB-742352]	0%
Nc1n[nH]c2nnc(-c3ccccc3)cc12 [SB-517389]	0%
Oc1ccc2ncnc(Nc3ccc(OCc4ccccc4)cc3)c2c1 [GI262866]	31%
O=C(CCO)NCCn1ccc2ncnc(Nc3ccc(Oc4cccc(C(F)(F)F)c4)c(Cl)c3)c21	0%
Nc1nc(-c2cccnc2)c(-c2ccnc3ccccc23)s1 [GW684083]	58%
COc1ccc(Nc2nccc(N3CCC(NC(=O)c4cccc(NC(C)=O)c4)C3)n2)cc1 (stereo not drawn) [GSK1379732]	40%
CC(=O)Nc1n[nH]c2ncc(-c3ccccc3)cc12 [SB-548492]	28%
COc1ccc(Nc2nccc(N3CCC(NC(=O)Nc4ccc5c(c4)OCO5)C3)n2)cc1 (stereo not drawn) [GSK1379745]	25%
CCCc1ccc(S(=O)(=O)NC2CCN(c3ccnc(Nc4ccc(OC)cc4)n3)C2)cc1 (stereo not drawn) [GSK1379737]	30%
Nc1nccc2scc(-c3ccc4c(c3)CCN4C(=O)Cc3cc(F)ccc3F)c12 [GSK2587663]	54%

Structure (SMILES)	%Inh
CS(=O)(=O)CCNCc1nc(-c2ccc3ncnc(Nc4ccc(OCc5cccc(F)c5)c(Cl)c4)c3c2)cs1.Cl [GW583340]	25%
COc1ccc(NC(=O)Nc2ccc(C)c(-c3ccc(C(=O)Nc4ccncc4)cc3)c2)cc1 [GSK1398475]	28%
FC(F)(F)c1cc(Nc2nccc(-c3c(-c4ccc(Cl)cc4)nn4ncccc34)n2)ccc1Cl [GW829351]	0%
Cl.Cl.c1ccc(-c2cc3ccncc3cc2OC2CCNCC2)cc1 [GSK1122999]	41%
Nc1nc(-c2ccc3c(N)n[nH]c3c2)cc(N2CCCCC2)n1 [GSK2228768]	4%
COc1cc2c(Nc3cccc(NC(=O)c4ccccc4)c3)ncnc2cc1OCCCN1CCOCC1 [GSK223810]	58%
Clc1cccc(-c2nc(Nc3ccncc3)c3ccccc3n2)c1 [GW873004]	19%
CSc1ccc(NC2=C(c3ccccc3Cl)C(=O)NC2=O)cc1 [SB-342411]	0%
O=C(Nc1ccccc1F)NC1CCN(c2ccnc(Nc3ccc(F)cc3)n2)C1 (stereo not drawn) [GSK1379722]	16%
Cc1ccc(NC(=O)c2cccc(C#N)c2)cc1-c1ccc(C(=O)Nc2ccncc2)cc1 [GSK1398463]	31%
Nc1nc(-c2ccc3c(N)n[nH]c3c2)cc(N2CCC[C@@H](C(=O)Nc3ccccc3)C2)n1.O=C(O)C(F)(F)F.O=C(O)C(F)(F)F [GSK2288359]	0%
CCc1nc(-c2cccc(C)c2)c(-c2ccnc(NC(=O)c3ccccc3)c2)s1	16%
Cl.Fc1ccccc1COc1ccc(Nc2ncnc3ccc(-c4nnc(C(F)(F)F)o4)cc23)cc1Cl [GW424170]	21%
Clc1cc(Nc2ncnc3cc[nH]c23)ccc1OCc1ccccn1	0%
CC(C)N1CCC(n2cnc(-c3ccc(F)cc3)c2-c2ccnc(N)n2)CC1 [SB-223132]	2%
COC(=O)c1cccc(NC(=O)NCCNc2ccnc(Nc3ccc(F)cc3)n2)c1 [GSK1379883]	0%
Cc1ccc(C)c(NC(=O)NCCNc2ccnc(Nc3ccc(F)cc3)n2)c1 [GSK1379878]	33%
CCC(CC)(CC)n1cnc2c(N)ncnc21 [SKF-97620]	0%
